{
  "source": "PubChem BioAssay AID743361",
  "about": "(Molecular Libraries Program, Specialized Chemistry Center, …, 2014)",
  "note": "Values without a mark were called inactive. The source made the active and inactive calls. The rule behind the calls is not given here.",
  "data": [
    {"test": "cell-free Rh123 fluorescence quenching read-out – biochemical, dry powder samples, uHTS hits, counter-screen for mtPTP inhibitor project, dose response (AID 743361)", "conditions": "Rhodamine 123 fluorescence quenching counterscreen", "values": [
      {"smiles": "CN1CCN(CCc2ccc(NS(=O)(=O)c3cccc(Cl)c3)cc2)CC1", "IC50": "> 100 µM"},
      {"smiles": "COc1ccc(NC(=O)c2cc(-c3cccc(O)c3)on2)cc1Cl", "IC50": "> 100 µM"},
      {"smiles": "CN1CCN(CCc2ccc(NS(=O)(=O)c3cc(Cl)cc(Cl)c3)cc2)CC1", "IC50": "> 100 µM"},
      {"smiles": "CN1CCN(c2ccc(Cl)cc2NC(=O)/C=C/c2cccc(F)c2)CC1", "IC50": "> 100 µM"},
      {"smiles": "CC(C)C1CCN(CCCC(=O)c2ccc(Br)cc2)CC1", "IC50": "64.6 µM (active)"},
      {"smiles": "O=S(=O)(Nc1ccc(CCN2CCCCC2)cc1)c1cc(Cl)cc(Cl)c1", "IC50": "> 100 µM"},
      {"smiles": "O=C(Nc1cc(Cl)ccc1F)c1cc(-c2cccc(O)c2)on1", "IC50": "> 100 µM"},
      {"smiles": "COc1ccc(NC(=O)c2cc(-c3ccc(Cl)cc3)on2)cc1Cl", "IC50": "> 100 µM"},
      {"smiles": "COc1ccc(Cl)c(C(=O)Nc2ccc(CCN3CCOCC3)cc2)c1", "IC50": "> 100 µM"},
      {"smiles": "O=C(Nc1ccc(Cl)cc1)c1cc(-c2ccccc2)on1", "IC50": "> 100 µM"},
      {"smiles": "O=C(Nc1ccccc1C(F)(F)F)c1cc(-c2ccccc2)on1", "IC50": "> 100 µM"},
      {"smiles": "COc1ccc(Cl)c(C(=O)Nc2ccc(CN3CCN(C)CC3)cc2)c1", "IC50": "> 100 µM"},
      {"smiles": "CN1CCN(c2ccc(NC(=O)c3cccc(OCc4ccccc4)c3)cc2)CC1", "IC50": "> 100 µM"},
      {"smiles": "O=C(Nc1cc(Cl)cc(Cl)c1)c1cc(-c2cccc(O)c2)on1", "IC50": "> 100 µM"}
    ]}
  ]
}
